Unmarked numbers belong to inactive results. Inconclusive results are not listed. Calls of active or inactive are those of the source. Unless noted, calls follow the shape of the dose curve; as a rule, active = well fitted curve in either direction with a large enough effect (not every such curve was filed as active); inconclusive = small, poorly fitted or top-dose-only effect, or another doubt; inactive = flat fitted curve, though single readings scatter. A value given as a limit tells only on which side of the number the result lay.

The values that follow come from PubChem BioAssay (NCATS).

In experiment [1] the target is Lysosomal acid glucosylceramidase (Homo sapiens) (UniProt P04062). Description: Glucocerebrosidase-p2 (AID 348; in the data active = potency below about 10 µM; also: potency is read from the fitted curve at half-maximal effect). The conditions noted are these: purified GBA, blue fluorogenic substrate, 40 min. The method, boiled down:
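Compounds titrated from 0.6 nM upwards against 0.2 nM enzyme in pH 5.9 citric acid/KH2PO4, taurocholate, tween-20; blue fluorogenic substrate 80 uM, 40 min room temperature, stopped and read Ex 365/Em 440 for AC50.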

Experiment [2] in a line: AP1 Signaling Pathway (AID 357).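 Also: ME-180 reporter cells stimulated with EGF at its EC50 level; % is scaled to controls: 0 for no effect and ±100 for the full control effect.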 As to conditions: ME-180 AP-1-bla reporter, EGF-induced, beta-lactamase ratio, 5 h; at 7.69 µM (top of the series) unless noted. Summed up: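 In this screen, ME-180 cells in Opti-MEM with 0.5% dialyzed FBS received EC50 EGF and compound titrations for 5 h. AP-1 reporter beta-lactamase was detected via CCF4 ratio, giving AC50 for positive and negative modulators.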

Experiment [3] concerns the target Cytochrome P450 1A2 (Homo sapiens) (UniProt P05177). Description: p450-cyp1a2 (AID 410; calls by dose curve; also: potency is read from the fitted curve at half-maximal effect). The conditions noted are these: recombinant CYP1A2, luciferin-ME demethylation, luminescence; series mostly up to 11.4 µM. The method, boiled down:
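Inhibition was calculated relative to 57 uM furafylline (full inhibition). The reaction used human CYP1A2 at 20nM with Luciferin-ME at its Km, 100uM, driven by an NADPH-regenerating system for 60 min at room temperature.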

A short description of experiment [4]: NFAT Signaling Pathway (AID 444).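 Also: carbachol stimulus at about its EC50 of 1 µM final; % is scaled to controls: 0 for no effect and ±100 for the full control effect.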 As to conditions: Jurkat NFAT-bla M1, carbachol, beta-lactamase ratio, 5 h; at 7.69 µM (top of the series) unless noted. Summed up:
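Jurkat cells with NFAT-driven β-lactamase reporter and co-expressed M1 receptor, stimulated with carbachol (final 1 uM, ~EC50), compound titration, 5 h at 37 °C. CCF4 loaded 1 h at RT; 460/530 nm ratio gave %activity and AC50.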

Experiment [5] can be described thus: Stat Signaling Pathway (AID 446).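 Also: ME-180 cervical cancer cells given 40 pM IL-6 alongside compound; SIE-controlled beta-lactamase reporter measured as 460/530 nm FRET emission ratio; % is scaled to controls: 0 for no effect and ±100 for the full control effect.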 As to conditions: ME-180 SIE beta-lactamase reporter, IL-6 stimulated, 5 h; at 7.69 µM (top of the series) unless noted. Summed up: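 ME-180 SIE-bla cells; overnight plating; cpd + IL-6 40 pM, 5 h, 37 C; LiveBLAzer 2.5 h RT; 460/530 nm emission ratio. Normalized to 300 pM IL-6 and 125 nM JAK inhibitor controls.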
The target in experiment [6] is Glucocorticoid receptor (Homo sapiens) (UniProt P04150). Description: GR-GFP Redistribution (AID 450;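 active = compounds whose dose series gives a full or clear partial fitted curve of increased nuclear translocation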; also: potency is read from the fitted curve at half-maximal effect). As to conditions: U2OS GR-GFP nuclear translocation, laser cytometry, 2 h.
Glucocorticoid receptor (Homo sapiens), sequence (P04150 whole entry, looked up): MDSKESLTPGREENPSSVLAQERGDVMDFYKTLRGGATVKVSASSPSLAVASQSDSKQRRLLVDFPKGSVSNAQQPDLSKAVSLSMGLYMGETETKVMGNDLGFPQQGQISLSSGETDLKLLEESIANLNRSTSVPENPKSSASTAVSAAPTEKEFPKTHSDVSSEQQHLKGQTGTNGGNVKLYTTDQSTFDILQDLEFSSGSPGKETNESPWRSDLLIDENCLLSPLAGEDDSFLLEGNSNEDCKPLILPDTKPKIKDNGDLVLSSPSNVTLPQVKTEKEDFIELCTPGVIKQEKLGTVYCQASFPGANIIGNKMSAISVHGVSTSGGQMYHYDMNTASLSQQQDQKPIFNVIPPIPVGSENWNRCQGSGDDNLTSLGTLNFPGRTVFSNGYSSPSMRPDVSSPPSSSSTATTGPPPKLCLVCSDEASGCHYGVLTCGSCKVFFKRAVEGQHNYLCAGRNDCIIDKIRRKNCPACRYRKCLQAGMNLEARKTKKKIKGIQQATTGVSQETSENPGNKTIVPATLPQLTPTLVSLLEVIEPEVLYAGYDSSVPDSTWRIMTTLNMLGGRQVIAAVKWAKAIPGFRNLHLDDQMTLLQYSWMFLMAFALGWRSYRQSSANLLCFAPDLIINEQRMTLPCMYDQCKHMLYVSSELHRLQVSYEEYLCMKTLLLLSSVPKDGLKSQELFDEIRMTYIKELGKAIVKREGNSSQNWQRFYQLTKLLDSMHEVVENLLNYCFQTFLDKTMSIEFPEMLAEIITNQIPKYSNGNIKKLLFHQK
For experiment [7] the target is unchanged. Briefly: GR-EFC Redistribution (AID 451; calls by dose curve; also: potency is read from the fitted curve at half-maximal effect). The conditions noted are these: CHO-K1 GR-EFC translocation, beta-gal luminescence, 2 h. Summed up:
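CHO-K1 cells expressing nuclear EA and GR-ED fragments of b-gal; compounds titrated up to 46 uM final, 2 h at 37 C. GR nuclear translocation read as complemented b-gal luminescence after 1 h RT detection.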

The target in experiment [8] is Mitogen-activated protein kinase 10 (Mus musculus) (UniProt Q61831). Briefly: JNK3 AlphaScreen Assay (AID 530).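 Also: kinase came from lysate of stimulated human HepG2 cells; signal reports phosphorylation of biotinylated GST-cJun 1-79 at Ser73 with 10 µM ATP; % is scaled to controls: 0 for no effect and ±100 for the full control effect.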 The conditions noted are these: JNK3 lysate, c-Jun phosphorylation; series mostly up to 11.4 µM. Summed up: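 qHTS format: compounds tested as titrations against IL-1beta/TNF-alpha-activated HepG2 lysate JNK3 with biotin-GST-cJun substrate and 10 uM ATP at room temperature. Loss of anti-phospho-cJun AlphaScreen signal indicates inhibition.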
(Alpha assays give light when donor and acceptor beads are brought close together.)

Experiment [9] concerns the target 3',5'-cyclic-AMP phosphodiesterase 4B (Homo sapiens) (UniProt Q07343). Briefly: qHTS Assay for Inhibitors of PDE-IV (AID 607; active = well fitted activation curve with a large enough effect in the main read-out, with a control signal flat, not every such curve was filed as active; also: % of control where 0% means no effect). The conditions noted are these: HEK293 ACTOne CNG channel cells, membrane potential fluorescence; series mostly up to 22.9 µM. Summed up: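 ACTOne HEK293 cells carry a modified cAMP-gated CNG channel and express endogenous PDE4; plated 1000 cells/well, compounds up to 22.9 uM final. Membrane-potential dye fluorescence (ex 535/em 590) was read; parental cells received 10 uM forskolin + 100 uM RO 20-1724.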
On the technique in general: qHTS replaces the single test concentration by a dilution series.

Experiment [10] addresses Cytochrome P450 3A4 (Homo sapiens) (UniProt P08684). Description: qHTS Assay for Activators of Cytochrome P450 3A4 (AID 885; active = well fitted curve in the direction sought with a large enough effect; an effect the other way counts as inactive or inconclusive; also: nearly all actives have a fitted effect of over 65% in size). The conditions noted are these: recombinant CYP3A4, Luciferin-PPXE luminescence, 60 min; series mostly up to 11.4 µM. The method, boiled down:
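20nM CYP3A4 + 25uM Luciferin-PPXE (=KM), 200mM KPO4; cpd 10 min RT; NADPH regen, 60 min RT; stop w/ detection buffer, 20 min; luminescence. Normalized to 57 uM ketoconazole.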

For experiment [11] the target is unchanged. Description: qHTS Assay for Inhibitors and Substrates of Cytochrome P450 3A4 (AID 884; active = well fitted curve in the direction sought with a large enough effect; an effect the other way counts as inactive or inconclusive; also: potency is read from the fitted curve at half-maximal effect; nearly all actives have a fitted effect of over 50% in size). As to conditions: recombinant CYP3A4, Luciferin-PPXE luminescence; series mostly up to 57.1 µM. The method, boiled down:
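20 nM human CYP3A4 with 25 uM Luciferin-PPXE (at KM) in 200 mM KPO4, preincubated 10 min with compound; NADPH regeneration started a 60 min RT reaction. Luciferin detected by luminescence, normalized to 57 uM ketoconazole as full inhibition.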

Experiment [12] has as its target Cytochrome P450 2D6 (Homo sapiens) (UniProt P10635). Briefly: qHTS Assay for Inhibitors and Substrates of Cytochrome P450 2D6 (AID 891; active = well fitted curve in the direction sought with a large enough effect; an effect the other way counts as inactive or inconclusive; also: potency is read from the fitted curve at half-maximal effect; nearly all actives have a fitted effect of over 60% in size). The conditions noted are these: recombinant CYP2D6, luciferin-ME EGE luminescence; series mostly up to 11.4 µM. The method, boiled down:
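Human CYP2D6 (5 nM) with 30 uM Luciferin-ME EGE (at Km) in 100 mM KPO4, compound preincubated 10 min, then NADPH regeneration system for 60 min at room temperature. Luciferin read by luminescence; normalized to 1.43 uM quinidine.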

For experiment [13], the target named is Cytochrome P450 2C19 (Homo sapiens) (UniProt P33261). Description: qHTS Assay for Inhibitors and Substrates of Cytochrome P450 2C19 (AID 899; active = well fitted curve in the direction sought with a large enough effect; an effect the other way counts as inactive or inconclusive; also: potency is read from the fitted curve at half-maximal effect; nearly all actives have a fitted effect of over 60% in size). The conditions noted are these: recombinant CYP2C19, luciferin-H EGE luminescence; series mostly up to 11.4 µM. Summed up: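 Signal comes from luciferase acting on luciferin released by CYP2C19-mediated hydroxylation of Luciferin-H EGE, 10uM (KM). Assay mix: 5nM enzyme, 50mM KPO4; 60 min at 37C with NADPH regeneration. Data normalized against 57uM ketoconazole.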
Cytochrome P450 2C19 (Homo sapiens), sequence (P33261 whole entry, looked up): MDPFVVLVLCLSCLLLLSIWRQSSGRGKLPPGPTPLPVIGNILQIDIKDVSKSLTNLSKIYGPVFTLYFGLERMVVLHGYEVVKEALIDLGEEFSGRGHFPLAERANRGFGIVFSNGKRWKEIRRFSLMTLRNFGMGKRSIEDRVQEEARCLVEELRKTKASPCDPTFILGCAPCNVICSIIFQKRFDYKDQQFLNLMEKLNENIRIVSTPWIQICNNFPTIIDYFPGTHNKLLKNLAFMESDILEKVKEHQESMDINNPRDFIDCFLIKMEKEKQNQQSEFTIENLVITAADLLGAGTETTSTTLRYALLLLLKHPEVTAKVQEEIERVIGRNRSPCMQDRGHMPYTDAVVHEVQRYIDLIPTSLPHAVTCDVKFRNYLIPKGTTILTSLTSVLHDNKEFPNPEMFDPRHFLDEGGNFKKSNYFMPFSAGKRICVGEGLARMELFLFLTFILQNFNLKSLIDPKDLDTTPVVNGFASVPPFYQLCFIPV

The nature of experiment [14]: qHTS Assay for Identification of Small Molecule Agonists for Hypoxia Response Element Signaling Pathway (AID 914; active = well fitted activation curve with a large enough effect in the signal ratio, with a control signal flat, not every such curve was filed as active; the % refers to the signal ratio; also: % of control where 0% means no effect). The conditions noted are these: ME-180 (cervical carcinoma) HRE-bla reporter, beta-lactamase ratio, CoCl2, 17 h; activation: active compounds read high. The method, boiled down:
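ME-180 cells carrying an HRE-driven beta-lactamase reporter were treated with compounds in a titration series plus an EC50 level of CoCl2 for 17 h at 37 degrees Celsius; CCF4 readout as the 460nm/530nm ratio gave AC50 values.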

Cytochrome P450 3A4 (Homo sapiens), sequence (P08684 whole entry, looked up): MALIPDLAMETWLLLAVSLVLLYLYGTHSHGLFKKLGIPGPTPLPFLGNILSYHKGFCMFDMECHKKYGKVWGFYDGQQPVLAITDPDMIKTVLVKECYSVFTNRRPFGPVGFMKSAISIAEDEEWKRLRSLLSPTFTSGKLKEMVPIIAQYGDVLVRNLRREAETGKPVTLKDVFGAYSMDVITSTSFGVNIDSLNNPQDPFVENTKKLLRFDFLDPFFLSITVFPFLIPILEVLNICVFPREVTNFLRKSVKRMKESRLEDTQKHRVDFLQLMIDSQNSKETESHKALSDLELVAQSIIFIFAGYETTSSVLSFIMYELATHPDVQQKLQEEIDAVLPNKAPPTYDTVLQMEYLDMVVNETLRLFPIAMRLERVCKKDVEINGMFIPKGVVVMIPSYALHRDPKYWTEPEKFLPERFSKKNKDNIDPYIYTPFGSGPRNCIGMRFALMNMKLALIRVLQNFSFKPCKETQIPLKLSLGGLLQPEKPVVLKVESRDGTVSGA
Cytochrome P450 1A2 (Homo sapiens), sequence (P05177 whole entry, looked up): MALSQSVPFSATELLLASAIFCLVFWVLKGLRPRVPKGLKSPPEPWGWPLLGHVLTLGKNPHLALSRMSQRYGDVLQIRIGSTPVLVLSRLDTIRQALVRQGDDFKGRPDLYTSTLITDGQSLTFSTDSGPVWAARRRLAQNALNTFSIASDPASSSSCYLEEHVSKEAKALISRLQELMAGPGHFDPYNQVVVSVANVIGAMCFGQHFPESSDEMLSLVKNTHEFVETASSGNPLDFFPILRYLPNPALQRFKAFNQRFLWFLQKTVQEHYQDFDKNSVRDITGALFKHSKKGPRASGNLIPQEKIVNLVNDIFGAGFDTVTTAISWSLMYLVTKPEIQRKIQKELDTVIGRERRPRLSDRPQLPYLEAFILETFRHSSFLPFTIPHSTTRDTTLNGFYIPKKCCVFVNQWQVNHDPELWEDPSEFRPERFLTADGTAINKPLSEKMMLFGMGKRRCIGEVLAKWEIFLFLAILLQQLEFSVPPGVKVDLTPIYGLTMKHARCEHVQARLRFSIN
Lysosomal acid glucosylceramidase (Homo sapiens), sequence (P04062 whole entry, looked up): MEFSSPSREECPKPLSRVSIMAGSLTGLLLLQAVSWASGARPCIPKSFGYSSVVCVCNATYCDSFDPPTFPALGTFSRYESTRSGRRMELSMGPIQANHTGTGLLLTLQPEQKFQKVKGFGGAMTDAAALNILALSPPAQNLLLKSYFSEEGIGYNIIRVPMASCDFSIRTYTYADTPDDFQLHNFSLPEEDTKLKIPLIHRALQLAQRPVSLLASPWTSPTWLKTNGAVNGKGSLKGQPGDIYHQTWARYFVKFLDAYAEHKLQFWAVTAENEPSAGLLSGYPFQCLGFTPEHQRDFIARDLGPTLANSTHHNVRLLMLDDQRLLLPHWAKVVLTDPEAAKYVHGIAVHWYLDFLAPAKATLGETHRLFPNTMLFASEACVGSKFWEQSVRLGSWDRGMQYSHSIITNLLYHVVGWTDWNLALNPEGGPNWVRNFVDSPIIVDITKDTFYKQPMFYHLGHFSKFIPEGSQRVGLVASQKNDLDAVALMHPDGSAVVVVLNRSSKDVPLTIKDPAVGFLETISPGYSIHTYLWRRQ
3',5'-cyclic-AMP phosphodiesterase 4B (Homo sapiens), sequence (Q07343 whole entry, looked up): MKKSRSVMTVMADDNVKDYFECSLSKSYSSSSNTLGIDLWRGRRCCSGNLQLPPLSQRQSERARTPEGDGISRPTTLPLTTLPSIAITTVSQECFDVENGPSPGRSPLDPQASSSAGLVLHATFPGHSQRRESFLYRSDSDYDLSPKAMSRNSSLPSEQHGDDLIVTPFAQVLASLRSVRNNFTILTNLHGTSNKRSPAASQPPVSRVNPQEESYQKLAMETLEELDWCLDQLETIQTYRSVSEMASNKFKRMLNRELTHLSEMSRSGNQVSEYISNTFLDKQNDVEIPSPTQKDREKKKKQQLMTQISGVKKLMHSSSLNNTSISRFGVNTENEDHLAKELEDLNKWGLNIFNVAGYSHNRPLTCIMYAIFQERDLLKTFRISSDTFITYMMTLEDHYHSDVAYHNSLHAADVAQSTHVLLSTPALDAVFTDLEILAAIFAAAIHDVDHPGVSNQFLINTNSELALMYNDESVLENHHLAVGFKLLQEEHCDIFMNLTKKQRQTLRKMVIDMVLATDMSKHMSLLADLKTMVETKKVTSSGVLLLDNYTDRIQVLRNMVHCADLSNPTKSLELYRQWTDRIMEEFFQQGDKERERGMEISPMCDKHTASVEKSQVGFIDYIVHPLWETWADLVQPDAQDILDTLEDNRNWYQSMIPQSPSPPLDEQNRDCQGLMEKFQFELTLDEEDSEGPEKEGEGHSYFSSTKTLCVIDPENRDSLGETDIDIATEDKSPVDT
Cytochrome P450 2D6 (Homo sapiens), sequence (P10635 whole entry, looked up): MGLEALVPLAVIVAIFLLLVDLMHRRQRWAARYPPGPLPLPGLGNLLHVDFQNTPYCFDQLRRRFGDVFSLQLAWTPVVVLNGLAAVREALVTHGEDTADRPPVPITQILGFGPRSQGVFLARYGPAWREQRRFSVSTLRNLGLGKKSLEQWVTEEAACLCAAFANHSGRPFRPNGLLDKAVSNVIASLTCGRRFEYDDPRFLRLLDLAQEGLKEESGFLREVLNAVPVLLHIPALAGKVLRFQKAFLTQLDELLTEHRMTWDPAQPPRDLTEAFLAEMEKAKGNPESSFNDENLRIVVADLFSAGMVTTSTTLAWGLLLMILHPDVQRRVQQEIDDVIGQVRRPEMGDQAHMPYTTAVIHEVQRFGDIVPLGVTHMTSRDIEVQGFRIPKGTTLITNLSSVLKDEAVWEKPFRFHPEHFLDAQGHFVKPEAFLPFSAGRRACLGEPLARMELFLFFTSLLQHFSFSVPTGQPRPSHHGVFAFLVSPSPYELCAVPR

With `CN1CCN(Cc2nc3cccc4c3c([n+]2[O-])-c2ccccc2-4)CC1`, the Potency is over 11.4 µM in [1], 1.26 µM (active) in experiment [3], over 46 µM in experiment [6] and over 9.22 µM in experiment [7]. The activity change, negative = inhibition in [2] is -4.75%; in experiment [4], 9.77%. Also, the activity, negative = inhibition in experiment [5] was 6.12%. For the same molecule, the Potency result in experiment [8], in [9] and in experiment [10] was “inactive” throughout.

Turning to `Cn1ncc2c(NCCc3ccccc3)nc(Cl)nc21`, the Potency in [1] is over 11.4 µM; in experiment [3] it was 2.51 µM (active); in experiment [6], over 46 µM; in experiment [7], over 9.22 µM; in [11], 2 µM (active); in experiment [12], 0.126 µM (active). Moreover, the Potency in [13] was 0.126 µM (active). Further, the activity change, negative = inhibition in experiment [2] was -2.77%; in experiment [4], 2.58%. Moreover, the activity, negative = inhibition in experiment [5] is -19.5%. Besides, the Potency entry in experiment [8], in experiment [9] and in [10] was “inactive” each time.

As for `Cc1ccc2c(c1)N[C@H](c1ccc(C(=O)O)cc1)c1cccn1-2`, the Potency in [1] was over 11.4 µM; in experiment [3], 0.794 µM (active); in experiment [6], over 46 µM; in experiment [7], over 9.22 µM; in [11], 0.0501 µM (active). For the same molecule, the activity change, negative = inhibition in experiment [2] is -23.5%; in [4], -7.71%. Further, the activity, negative = inhibition in [5] is -5.32%. For the same molecule, the Potency result in experiment [8], in experiment [9] and in experiment [10] was “inactive” in each case. In addition, the activation in experiment [14] is -21.9%.

Consider `c1ccc(C[C@@H](Nc2cccnc2)c2ccccc2)cc1`, for which the Potency is over 11.4 µM in experiment [1]; 0.2 µM (active) in experiment [3]; over 46 µM in experiment [6]; over 9.22 µM in [7]; 3.16 µM (active) in [11]. In addition, the activity change, negative = inhibition in [2] is 5.71%; in experiment [4], -11.2%. Also, the activity, negative = inhibition in experiment [5] was -4.39%. The Potency entry in experiment [8], in experiment [9] and in [10] was “inactive” each time.

Regarding `c1nc(NCCc2cnc[nH]2)c2[nH]cnc2n1`, the Potency was over 11.4 µM in experiment [1], 5.01 µM (active) in experiment [3], over 46 µM in experiment [6] and over 9.22 µM in experiment [7]. In addition, the activity change, negative = inhibition was 3.43% in experiment [2] and 6.94% in [4]. Besides, the activity, negative = inhibition in experiment [5] is 0.609%. For the same molecule, the Potency result in experiment [8], in experiment [9] and in experiment [10] was “inactive” each time.

Regarding `O=C(O)/C=C\C(=O)Nc1ccc2c(c1)-c1ccccc1C2`, the Potency is over 11.4 µM in experiment [1], 1 µM (active) in experiment [3], over 46 µM in [6] and over 9.22 µM in [7]. Further, the activity change, negative = inhibition in experiment [2] was -11.5%; in [4] it was 6.68%. Besides, the activity, negative = inhibition in experiment [5] was -8.21%. Besides, the Potency result in experiment [8], in [9] and in experiment [10] was “inactive” each time.
